# Screening data: PubChem BioAssay, National Center for Advancing Translational Sciences (NCATS)
# ERK AVP inh – qHTS Assay for Inhibitors of the ERK Signaling Pathway using a Homogeneous Screening Assay; Potency, µM (highest dose often 57.5 µM), without a hit: top-dose activity, negative = inhibition, hits mostly inhibitors; HEK293-V1b, vasopressin-stimulated pERK AlphaScreen; 72,000 tested, 0.99% active; AID 995, 2007; further: nearly all actives have a fitted effect of over 55% in size
#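 HEK293 cells stably expressing V1b receptor, seeded overnight in 1% FBS, were treated with compounds for 30 min at 37C, then stimulated 5 min with 25 nM vasopressin; phospho-ERK read by AlphaScreen SureFire after lysis.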
# Hsp90 Hop PPI – qHTS Assay for Disrupters of an Hsp90 Co-Chaperone Interaction | Potency, µM (series often up to 57 µM), inactives show at the top dose activity change, negative = inhibition | 71,000 tested, 0.44% active | AlphaScreen TPR2A-His6 binding biotin-Hsp90 C-terminal peptide | AID 595, 2007; active means well fitted curve in either direction with a large enough effect; inconclusive means small, poorly fitted or top-dose-only effect, or another doubt
# Luciferase inh – qHTS Assay for Inhibitors of Firefly Luciferase; purified firefly luciferase, luminescence, 8 min; AID 411, 2009; Potency, µM (highest dose often 57.1 µM), for the others: at the highest dose activity change, negative = inhibition, most hits filed as inhibitors; 72,000 tested, 2.2% active; further: nearly all actives have a fitted effect of over 40% in size
#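 Firefly luciferase (PKLight detection mix) with 10 uM ATP in pH 7.2 imidazole buffer (KCl, MgCl2, Tween 20, BSA). Compounds tested across a concentration series (qHTS). Luminescence read after 8 min at ambient temperature.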
# PK Bst – Pyruvate Kinase | purified pyruvate kinase, luminescence ATP production; ribose 5-phosphate activator present at AC10 | Potency, µM | 51,000 tested, 1.2% active; in the data active means potency below about 11 µM; inconclusive means mostly about 12 µM to 25 µM;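 the screen sought inhibitors and activators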;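 further: scaled between full activation by ribose 5 phosphate and full inhibition by luteolin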
# 15-hLO inh – qHTS Assay for Inhibitors of 15-hLO (15-human lipoxygenase) | Polyunsaturated fatty acid lipoxygenase ALOX15 (Homo sapiens), P16050 | purified 15hLO-1, xylenol orange hydroperoxide absorbance | Potency, µM (highest dose often 57.1 µM), for inactives: top-dose activity change, negative = inhibition, usual class: inhibitors | 74,000 tested, 1.4% active | AID 887, 2007; further: nearly all actives have a fitted effect of over 55% in size
# Target sequence (P16050 whole entry, looked up): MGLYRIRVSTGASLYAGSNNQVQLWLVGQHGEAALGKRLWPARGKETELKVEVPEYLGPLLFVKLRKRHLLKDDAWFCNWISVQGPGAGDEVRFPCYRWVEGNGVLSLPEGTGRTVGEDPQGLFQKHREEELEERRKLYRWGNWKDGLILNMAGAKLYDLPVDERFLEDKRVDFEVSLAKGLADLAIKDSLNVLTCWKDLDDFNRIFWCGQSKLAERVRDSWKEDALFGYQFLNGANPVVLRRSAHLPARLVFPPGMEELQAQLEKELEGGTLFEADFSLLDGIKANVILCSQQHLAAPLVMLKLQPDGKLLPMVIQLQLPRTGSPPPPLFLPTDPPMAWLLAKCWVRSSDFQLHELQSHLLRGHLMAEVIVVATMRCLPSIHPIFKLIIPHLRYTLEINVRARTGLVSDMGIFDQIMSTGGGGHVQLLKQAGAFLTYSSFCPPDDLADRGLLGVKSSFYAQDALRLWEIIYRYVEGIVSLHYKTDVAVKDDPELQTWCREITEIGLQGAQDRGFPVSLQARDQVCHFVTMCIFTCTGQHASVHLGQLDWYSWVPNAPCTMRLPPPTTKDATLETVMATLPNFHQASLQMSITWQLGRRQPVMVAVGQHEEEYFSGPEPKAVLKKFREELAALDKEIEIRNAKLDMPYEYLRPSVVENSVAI
#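 Purified human 15hLO-1 (40 nM final) in 25 mM Hepes pH 7.5, 0.01% Triton X-100 was preincubated with compound 15 min at room temperature, then reacted 6 min with 50 uM arachidonic acid; hydroperoxide detected by Fe-XO, 573/405 nm absorbance ratio.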
# Tau fil binding – qHTS Assay for Tau Filament Binding | AID 596, 2007 | 71,000 tested, 2% active | Microtubule-associated protein tau (Homo sapiens), P10636 | recombinant tau filaments, thioflavin S fluorescence, 15 h; filaments grown with octadecylsulfate alongside compound | Potency, µM (doses to about 57.1 µM), for inactives: at the top dose activity change, negative = inhibition;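 further: actives lower thioflavin S fluorescence by blocking filaments or displacing dye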
#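 Read-out: ThS fluorescence, 450 nm excitation/510 nm emission; lower signal marks blocked filament formation or displaced dye. Tau at 1 uM with 30 uM ODS, 10 uM ThS, 5 mM DTT, 100 mM NaCl, 10 mM HEPES pH 7.4; 15 h, 37 C.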
# * marks the source's active call; other numbers are inactive results; i = inactive; ? = inconclusive; / = no result given; [ ] = another dose, or the depositor's remark. Rows were chosen to be rich in hits. Some 6.1% of all compounds tested hit in one or more screens of this group. Unless noted, the call rests on the fitted dose curve; in most records, active means well fitted curve in the direction sought with a large enough effect; inconclusive means small, poorly fitted or top-dose-only effect, or another doubt; inactive means no such curve, though single readings can be large; an effect the other way counts as inactive or inconclusive. Unless noted, on the % scale 0 is the no-effect control and ±100 the full control effect; potency means the concentration at half of the fitted maximal effect.
SMILES,ERK AVP inh,Hsp90 Hop PPI,Luciferase inh,PK Bst,15-hLO inh,Tau fil binding
CCCNC(=O)c1cc(-c2ccc(O)cc2)on1,-7%,-2%,-20%,/,6%,-3%
CN(C)CCCN=C(N)N,-22%[11.5 µM],-6%[11 µM],1%[11.4 µM],/,4%[11.4 µM],1%[11.4 µM]
COc1cccc(Cn2c(=O)cnc3cnc(Oc4cccc(Cl)c4)nc32)c1,-14%,1%,1%[11.4 µM],/,-14%,?
COc1nccc(Nc2ccccc2)c1C#N,-10%,0%,-1%,>57,3%,-6%
COC(=O)C/C=C1\c2ccccc2[C@H](OC)[C@H]1C,4%[11.5 µM],/,3%[11.4 µM],/,5%[11.4 µM],/
CN(C)/C=N/c1sc2c(c1C#N)CCC2,-10%,-3%,-4%,>57,?,9%
CCOC(=O)c1ccc(NC(=O)N2CCc3ccccc32)cc1,-20%,0%,4µM*,i,-6%,52%
CCOC(=O)C1=C(C)N=c2s/c(=C\c3cccn3C)c(=O)n2C1c1cccc(OC)c1OC (stereo not given),-23%,-10%,0%,/,-10%,29%
O=C(O)[C@H](Cc1ccccc1)N1Cc2ccccc2C1=O,/,0%,2%,/,?,-9%
CC(Oc1ccc(Br)cc1)C(=O)NCc1cccnc1 (stereo not given),/,/,/,/,-10%,/
Cc1cc(C)nc(N2CCCC(C(=O)NCCc3ccccc3F)C2)n1 (stereo not given),-6%,-6%,2%,3.2*,1%,2%
CCCCCCOC(=O)C(C#N)c1nc2ccccc2nc1N1CCOCC1 (stereo not given),-8%,-6%,1%,>57,-15%,2.5µM*
CO[C@@H]1COC(=O)C/C=C\[C@@H](C)[C@@H]2C=C[C@H](O)[C@@H](COC(=O)CCC[C@H]1C)O2,2%[11.5 µM],/,1%[11.4 µM],/,9%[11.4 µM],/
NS(=O)(=O)c1ccc(N=Nc2ccc[nH]c2=O)cc1,0%[11.5 µM],-4%[11 µM],1%[11.4 µM],/,3.2µM*,0%[11.4 µM]
Cc1cc(NC(=O)Nc2ccc(N(C)C)cc2)c2cc(F)cc(F)c2n1,?,7.9µM*,-4%,/,-4%[25.6 µM],32µM*
COc1cc2c(cc1O)[C@@H](c1cc(O)c(O)c(OC)c1)[C@@](O)(C(=O)O)[C@@H](CO)[C@@H]2O,3%[11.5 µM],0%[11 µM],-11%[11.4 µM],/,0%[11.4 µM],6%[11.4 µM]
COc1ccc2nc(NC(=O)C3CCCN(S(=O)(=O)c4cccc5nonc45)C3)sc2c1 (stereo not given),?,-28%,-5%,>57,?,10µM*
O=C(O)CCC(C(=O)O)n1c(O)c(C2=c3ccccc3=NC2=O)sc1=S (stereo not given),?,2%,-17%,/,10µM*,-4%
CCN(CC)C(=O)c1sc2nc(-c3ccc(OC)cc3)cn2c1C,22%,-1%,13µM*,i,-4%,4%
Cc1cccc(CNc2ncnc3ccc(-c4cccc(NS(C)(=O)=O)c4)cc23)c1,25µM*,-6%,0%[2.29 µM],/,-1%,107%
c1ccc2c(c1)[nH]c1c(N3CCOCC3)ncnc12,?,-3%,-9%,/,-4%,-1%
Cc1cc(C)n(-c2ccc(C(=O)OCC(=O)c3ccc(Br)s3)cc2)n1,-20%,-2%,3%,>57,-10%,13µM*
Cc1ccc(N2C(=O)C3C(C2=O)C2C=CC3C23CC3)cc1 (stereo not given),-6%,1%,13µM*,/,5%,6%
COc1ccc2[nH]cc(CCNc3nc(-c4ccc(N(C)C)cc4)nc4ccccc34)c2c1,?,?,0.63µM*,/,?,459%
COc1ncc2nc(-c3ccc(Cl)cc3)c(=O)n(Cc3cccs3)c2n1,7%,-4%,-2%[11.4 µM],/,-17%,-2%
SMILES,ERK AVP inh,Hsp90 Hop PPI,Luciferase inh,PK Bst,15-hLO inh,Tau fil binding
Cn1cc(C2NC(=O)c3c(sc4c3CCCC4)N2)c2ccccc21 (stereo not given),-1%,-9%,-15%,/,-15%,3.2µM*
COc1ccccc1-c1nc(C#N)c(N2CCc3ccccc3C2)o1,20µM*,?,-2%,?,-19%,180%
CN1CCN(CCCN2c3ccccc3Sc3ccc(Cl)cc32)CC1,?,-2%[26 µM],0%[25.5 µM],>26,?,?
O=C(c1ccco1)N1CCC2(CCCN(c3ccccn3)C2)CC1,9%,-4%,1%[11.4 µM],/,-9%,8%
Cc1nc(N)nc2ccccc12,-12%[11.5 µM],-4%[11 µM],0%[11.4 µM],/,9%[11.4 µM],-2%[11.4 µM]
COc1ccc(CCNc2nc(C)nc3c2oc2ccccc23)cc1OC,13µM*,-5%,-1%,i,-8%,20%
CCCCCN=Cc1c(C)[nH]n(-c2nc3ccccc3s2)c1=O,-17%,-5%[11 µM],7.9µM*,/,57%[11.4 µM],35%[11.4 µM]
CCCc1ccc(-c2ccc(C(=O)O)cc2)nc1,2%,2%,16µM*,/,0%,-7%
O=c1c2c3nc4ccccc4nc3n(/N=C/c3ccco3)c2ncn1CCC1=CCCCC1,?,0%,0%,/,-20%,7.9µM*
C/C(=C\C1CCCCC1)C(NC(=O)c1cccnc1)c1ccc(-c2ccccc2)cc1 (stereo not given),-1%,-6%,/,/,/,-8%
CCOC(=O)OCC1OC(CCc2ccccc2)CCC1Oc1ccc(OC)cc1 (stereo not given),3%[11.5 µM],/,/,/,-2%[11.4 µM],/
COc1ccc(-c2coc3ccc(O[C@@H]4O[C@@H](COC(C)=O)[C@@H](OC(C)=O)[C@@H](OC(C)=O)[C@H]4OC(C)=O)c(OC(C)=O)c3c2=O)cc1,/,-5%,1%[11.4 µM],/,/,?
Cc1ccc(-c2cn3nc(C)c(C)nc3n2)cc1,2%,-2%,2.5µM*,5.5*,1%,365%
COc1cc(S(=O)(=O)NC2CCCCC2)ccc1Cl,-3%,11%,3%,>57,?,16µM*
Cn1nc(C(=O)Nc2sccc2C(N)=O)ccc1=O,-24%,0%,-4%,/,1%,25µM*
COc1cc(C(=O)Nc2ccc(N(C)C)cc2)cc(OC)c1OC,?,-22%,?,/,-9%,10µM*
O=C(NCc1ccco1)c1cc2ccccc2o1,-1%,-15%,-3%,/,20µM*,8%
C[C@@H](C(=O)O)/C(=C/c1ccc2c(c1)OCO2)C(=O)O,4%[11.5 µM],2%[11 µM],-1%[11.4 µM],/,5%[11.4 µM],4%[11.4 µM]
N#Cc1cccc(-c2nccc(-n3ccnc3)n2)c1,?,-23%,4%[2.29 µM],/,10µM*,0%
CC(NC(=O)c1cc2ccccc2o1)C(=O)O (stereo not given),9%,3%,1%,>57,0%,-7%
Cc1nc(NC2CCCCC2)c2nc(-c3ccccc3)n(CCCN3CCCCC3C)c2n1 (stereo not given),-8%,-3%,/,/,7%,62%
